Bfl-1 A1 inh: inhibitors of the anti-apoptotic protein A1, read as caspase activation | actives 0.066% (n = 330,000) | caspase activation, % (test concentration not listed) | MEF A1-2A-BIM cells, Caspase-Glo 3/7 luminescence, 3 h; percent of clofoctol response, vehicle zero;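 active = over half of replicate activation scores above 10%, or exactly half above 10 with the replicate mean above 10; inconclusive = replicate mean below 10 yet half the replicates above 10; inactive = over half of replicates below 10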
GC-A act: GC-A (human) enzyme activation | P16066 | HEK293 GC-A cells, cGMP TR-FRET, EC30 ANP; 0% at EC30 ANP, 100% saturating ANP | activation, % at 10 µM | actives 0.14% (n = 370,000) | AID 1671463; in the data active = activation above about 40%
Efflux pump mplx: inhibitors of Candida antifungal efflux pumps expressed in yeast; S. cerevisiae Candida pump triplex, Nile Red efflux; inhibition, % at 10 µM; AID 485275; actives 0.44% (n = 330,000);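 active = plate passing quality check with inhibition over a set limit, or well fluorescence over plate mean plus 4 SD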;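 note: Nile Red retained in pooled yeast measured as flow cytometry median fluorescence; 0% = buffer negative control and 100% = Enniatin B positive control; higher means more Nile Red kept so more efflux inhibition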
TAG inh: reduces triacylglycerol accumulation in H9c2 cells; inhibition, % at 12.5 µM; Nile Red lipid (TAG) fluorescence; cells loaded with 200 µM oleic acid; actives 0.66% (n = 230,000);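 active = pattern-corrected inhibition of lipid staining of at least 50% with the nuclear-stain viability signal not falling by more than 50%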;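 note: 0% = DMSO wells and 100% = triacsin C control wells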
HSV replic up: HSV replication enhancement. HSV replication augmentation in cells, fold increase. maximum fold increase. actives 0.005% (n = 220,000). AID 1956; in the data active = maximum fold increase above about 1.5; inconclusive = no clear call, values can overlap the other calls; tested in PC3 cells
GC-B act: GC-B (human) receptor activation. actives 0.11% (n = 370,000). activation, % at 10 µM. HEK293-GC-B cells, CNP EC30, cGMP TR-FRET; 0% at EC30 CNP, 100% saturating CNP. AID 1920062. P20594;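 active = activation at 10 µM reaching about 35% in either raw or pattern-adjusted values, limit read from the data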
* marks the source's active call; other numbers are inactive results; i = inactive; u = inconclusive; x = no result given. A selection: hits, their analogues and other compounds. The true share with any hit is near 1%.

SMILES	Bfl-1 A1 inh	GC-A act	Efflux pump mplx	TAG inh	HSV replic up	GC-B act
Ic1ccccc1CN[C@@H]1C2CCN(CC2)[C@@H]1C(c1ccccc1)c1ccccc1	x	-31.3	0.1	73.9*	x	-18.6
Cc1ccc(N2C(=O)NC(=O)/C(=C/c3cnn(-c4ccc(C)cc4)c3)C2=O)cc1	-0.1	56.6*	0.3	x	i	10.5
CCOC(=O)c1c(C)n(Cc2ccc3c(c2)OCO3)c2ccc(O)cc12	-0.1	78.9*	-0.1	-238.9	i	28.1
COC(=O)[C@]12OC[C@]34C([C@@H](O)[C@@H]1O)[C@]1(C)CC(=O)C(O)=C(C)[C@@H]1C[C@H]3OC(=O)[C@H](O)[C@@H]24 (stereo partly specified)	0.3	0.9	x	65.2*	i	4.8
O=C(Cn1ncc2c3ccccc3n(Cc3ccccc3)c2c1=O)N1CCC2(CC1)OCCO2	x	x	x	x	i	x
COC(=O)c1c(C)n(Cc2ccc3c(c2)OCO3)c2ccc(O)cc12	-0.3	77.5*	-0.1	x	i	21.8
COC(=O)[C@H]1C[C@@]2(C)c3ccccc3N[C@H]2N1	x	-1.2	x	x	x	-1.8
COC1CCC(OC2CC(C3(C)CCC4(CC(O)C(C)C(C(C)/C=C(\C)C(=O)C(C)CC(C)C(=O)O)O4)O3)OC3(OC(C4OC(O)(CO)C(C)CC4C)CC3C)C2C)OC1C (stereo unspecified)	x	5.5	x	97.4*	x	-4.6
COc1ccc(Cc2cn(C)c(N)n2)cc1	x	1.5	x	x	x	3.7
COc1ccc(-n2c(O)c(/C=C3\C=Nc4ccc(Br)cc43)c(=O)[nH]c2=O)c(OC)c1	-1.2	31.2	0.0	x	x	24.4
Cc1cc(O)c2c(c1)C(=O)[C@@]13C(=C2O)C(=O)[C@H]2C(O)[C@@H]1[C@H]1C(O)[C@@H]3C(=O)C3=C(O)c4c(O)cc(C)cc4C(=O)[C@@]312 (stereo partly specified)	x	1.6	x	x	x	-2.2
COc1cc2c3c(c1OC)Oc1ccc(cc1)C[C@H]1c4c(cc(OC)c(OC)c4Oc4ccc(cc4)C[C@@H]3N(C)CC2)CCN1C	x	0.2	-0.2	86.5*	x	6.6
CC(C)(C)NC(=O)CN1C(=O)[C@@H](Cc2c[nH]c3ccccc23)N=C(c2ccccc2)c2ccccc21	x	-0.9	x	x	x	-6.7
COC(=O)C1=C(c2ccc3ccccc3c2)C[C@@H]2CC[C@H]1N2C	0.8	-3.9	0.0	-23.1	x	-5.2
CC1=CC(O)C(O)C2(C)C1CC1OC(=O)C(O)C3C(C)C(O)C4(O)OCC13C42 (stereo unspecified)	x	x	x	0.0	x	x
COc1cc(/C=C/c2nc3ccccc3c(=O)n2-c2ccccc2O)ccc1O	0.2	11.2	0.1	x	x	22.2
CCOC(=O)c1c(C)n(Cc2ccco2)c2ccc(O)cc12	0.8	50.0*	0.1	-12.6	i	-2.2
C[n+]1c(-c2ccccc2)c2cc(N)ccc2c2ccc(N)cc21	-1.7	-18.9	8.5*	6.7	x	-14.2
CC(=O)O[C@@H]1/C=C/[C@](C)(O)C[C@@H](C)C/C=C/[C@H]2[C@@H]3O[C@]3(C)[C@@H](C)[C@H]3[C@H](Cc4ccccc4)NC(=O)[C@@]312	6.4*	x	0.1	x	i	x
O=C1NC(=O)C(=Cc2coc3ccccc3c2=O)C(=O)N1	-0.6	1.2	0.1	x	i	-1.7
COc1ccc(-n2c(O)c(/C=C3\C=Nc4ccc(Br)cc43)c(=O)[nH]c2=O)cc1	-2.2	40.9*	0.1	x	x	29.6
CN(C)/C=c1\sc2c(C#N)cc(C(=O)c3ccc(Br)cc3)n2c1=O	0.2	6.9	0.1	2.5	3.42*	3.5
O=C1NC(=O)C(=C/C=C/c2coc3ccc(Br)cc3c2=O)C(=O)N1	0.1	x	3.5*	x	i	x
CC(=O)N1c2ccccc2C(c2ccccc2)=NCC1C(=O)NC1CCCCC1 (stereo unspecified)	x	-2.7	x	x	x	-1.4
CCOC(=O)c1c(C)n(Cc2ccc(F)cc2)c2ccc(O)cc12	-0.6	67.4*	0.3	-8.6	i	7.1
SMILES	Bfl-1 A1 inh	GC-A act	Efflux pump mplx	TAG inh	HSV replic up	GC-B act
COc1cc(/C=C/c2nc3ccccc3c(=O)n2-c2cccc(O)c2)ccc1O	-0.4	23.9	0.3	30.7	u	48.8*
O=[N+]([O-])c1ccc(N2CCOCC2)c2cccnc12	-0.3	-5.5	-0.1	-2.0	i	2.9
COC(=O)C1=C(c2ccc(OC(F)(F)F)cc2)C[C@@H]2CC[C@H]1N2C(=O)NCC1CC1	-0.6	-0.3	0.2	-30.0	x	125.6*
CCOC(=O)CC[C@@H]1CC[C@]2(CCCN(Cc3ccccn3)C2)O1	x	-0.3	x	x	x	-5.0
O=[N+]([O-])c1ccc(N2CCOCC2)c2c1no[n+]2[O-]	x	-8.5	x	121.4*	x	-8.9
COc1ccc(CCNC2CCCCC2)cc1	0.9	0.1	0.1	1.6	i	-0.5
Cc1cccc(N/N=C(\C(N)=O)C2=NC(C)(C)Cc3ccccc32)c1	0.4	-3.4	-1.1	-10.2	i	-3.4
CC(C)(C)n1nnnc1C1CN=C(c2ccccc2)c2ccccc2N1 (stereo unspecified)	x	1.2	x	x	x	4.4
C=CCCC(NC(=O)OCc1ccccc1)P(=O)(Oc1ccccc1)Oc1ccccc1 (stereo unspecified)	x	-6.1	x	x	x	-14.6
COC(=O)C1=C(C(=O)OC)C2OC1c1cc3ccccc3cc12	x	-32.7	x	70.4*	x	-12.6
O=C1C2CC=CCC2C(=O)N1SC(Cl)(Cl)Cl (stereo unspecified)	x	30.2	x	x	x	22.2
O=C(Cn1ncc2c3ccccc3n(Cc3ccccc3F)c2c1=O)N1CCC2(CC1)OCCO2	0.5	29.4	-0.2	7.2	i	41.5*
O=C1NC(=O)C(=Cc2ccc(-c3cc(Cl)ccc3[N+](=O)[O-])o2)C(=O)N1	x	49.9*	x	-26.4	x	16.7
CN1CC[C@@H](c2ccc(F)cc2)[C@H](COc2ccc3c(c2)OCO3)C1	x	x	x	x	i	x
COc1cc2c3cc1Oc1c(OC)c(OC)cc4c1[C@H](Cc1ccc(cc1)Oc1cc(ccc1O)C[C@H]3N(C)CC2)N(C)CC4	0.5	-0.8	-0.6	35.0	x	-5.6
COc1ccc(C[C@H]2NC[C@H](O)[C@H]2OC(C)=O)cc1	7.5*	-0.1	-0.1	118.6	i	2.5
O=C1NC(=O)C(=Cc2ccc(SC3CCCCC3)o2)C(=O)N1	-0.5	55.2*	-0.1	14.9	i	17.2
CC[C@@H]1C[C@H]2CC[C@H](O2)[C@H](C)C(=O)O[C@@H](C)C[C@@H]2CC[C@@H](O2)[C@@H](C)C(=O)O[C@H](C)C[C@H]2CC[C@H](O2)[C@H](C)C(=O)O[C@@H](C)C[C@@H]2CC[C@@H](O2)[C@@H](C)C(=O)O1	x	-9.0	x	x	x	-6.2
N#CCC[C@@H]1CC[C@]2(CCCN(Cc3ccncc3)C2)O1	x	1.6	x	x	x	-0.3
CN1CCC(N(C)c2nc(-c3ccc([N+](=O)[O-])cc3)nc3ccccc23)CC1	x	11.1	x	58.7*	x	-12.5
